Screening results deposited in PubChem BioAssay by several laboratories.
Hits are enriched below; roughly 2.2% of the tested compounds scored in any of these assays.
ADAM17 inh – inhibitors of human ADAM17; P78536; recombinant ADAM17, EDANS/DABCYL FRET peptide cleavage; inhibition, % at 6.95 µM; 0.83% of 370,000 active; AID 720648;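 active = inhibition above the mean of compounds lying between control limits plus 3 SD, set per campaign, cut at about 8.5% in these data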;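 also: 0% = DMSO-only wells as the low control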
GC-A act – GC-A (human) enzyme activation | 0.14% of 370,000 active | AID 1671463 | activation, % at 10 µM | HEK293 GC-A cells, cGMP TR-FRET, EC30 ANP; 0% at EC30 ANP, 100% saturating ANP; in the data active = activation above about 40%
GC-B act – GC-B (human) receptor activation. P20594. HEK293-GC-B cells, CNP EC30, cGMP TR-FRET; 0% at EC30 CNP, 100% saturating CNP. activation, % at 10 µM. 0.11% of 370,000 active;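 active = activation at 10 µM reaching about 35% in either raw or pattern-adjusted values, limit read from the data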
proKLK7 act – proKLK7 (human) activation, primary screen. P49862. purified proKLK7, EDANS-DABCYL substrate fluorescence; 100% is mature enzyme control, 0% vehicle. activation, % at 7 µM. 0.9% of 370,000 active;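 active = activation above the mean of all tested compounds plus 3 SD, computed per campaign excluding outliers beyond control limits, cut at about 13% in these data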
ADAM10 inh – ADAM10 inhibition, QFRET primary screen; AID 720582; recombinant ADAM10, EDANS/DABCYL FRET peptide cleavage, 3 h; inhibition, % at 7 µM; 0.62% of 370,000 active;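 active = inhibition above a per-campaign cutoff equal to the mean of compounds falling between control-based bounds plus 3 SD, cut at about 20% in these data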;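 also: 0% = DMSO wells while the 100% control is not disclosed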
ADAM10 confirm – human ADAM10 inhibition, confirmation; shares compounds with ADAM10 inh; AID 743208; inhibition, % at 6.95 µM; 1% of 2,100 active; ADAM10 QFRET peptide cleavage, EDANS fluorescence;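 active = inhibition above about 20% chosen separately for each screening run, limit read from the data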;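 also: 0% = DMSO wells and 100% = marimastat wells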
ADAM17 ctr – inhibits human ADAM17 in ADAM10 exosite counter-screen; inhibition, % at 6.95 µM; ADAM17 QFRET peptide cleavage, EDANS fluorescence; 0.5% of 2,100 active; shares compounds with ADAM10 inh;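 active = mean triplicate inhibition above the solvent-only control wells' mean plus 3 SD, cut at about 12% in these data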;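 also: 0% = DMSO wells and 100% = marimastat wells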
* hit, by the source's call; i = inactive; nt = no result shown.

SMILES	ADAM17 inh	GC-A act	GC-B act	proKLK7 act	ADAM10 inh	ADAM10 confirm	ADAM17 ctr
Clc1ccc([C@H]2OC[C@@]3(CNCCc4c[nH]c5ccccc45)CS[C@H](c4ccc(Cl)cc4)N23)cc1	1	-17	-4	0	3	nt	nt
CCCCCC[C@@H](CC)CN(C(=O)Oc1ccccc1)c1ccccc1	-2	-1	-2	0	-14	nt	nt
COc1ccccc1CN(C)CC(=O)Nc1cccc(S(=O)(=O)N2CCCCC2)c1	1	-1	4	0	4	nt	nt
COc1ccccc1NC(=S)OC1CCC12CCC(c1ccccc1)CC2 (stereo not given)	3	-4	0	0	6	nt	nt
COc1ccc(C2NC(=S)N(Cc3ccc(Cl)cc3)C(C)=C2C(C)=O)cc1 (stereo not given)	6	-11	-13	0	22*	3	2
COc1ccc(Cn2cc(CN3[C@@H](Cc4ccccc4)COc4cc(Br)ccc4S3(=O)=O)nn2)cc1	-2	3	5	0	-8	nt	nt
CCOc1cccc(NC(=O)C2CC(=O)N(C)C(=Nc3cccc(F)c3)S2)c1 (stereo not given)	6	0	-8	0	21*	4	1
CCCC(=O)OC12CCCN(C1)/C(=C/c1cccc(N(C)C)c1)C2 (stereo not given)	-12	3	-11	-1	-36	nt	nt
COCCCNC(=O)CC1C[C@H](C(=O)N2CCOCC2)[C@@]2(C)c3[nH]c4ccccc4c3CCN2C1=O (stereo not given in full)	-1	0	0	-1	-1	nt	nt
O=C(Cc1cccc(C(F)(F)F)c1)Nc1cccc(S(=O)(=O)N2CCCC2)c1	3	-2	10	0	20*	1	1
Cc1ccc(S(=O)(=O)c2ccc(NC(=O)c3c(F)cccc3F)cc2)cc1	7	3	0	0	24*	0	1
Cc1ccccc1CN(c1ccc(C(=O)Nc2ccccc2C(=O)NCc2ccco2)cc1)S(C)(=O)=O	8	0	3	-41	26*	20*	4
O=C(NC(=S)Nc1ccccn1)c1cncc(Br)c1	-9	2	-2	7	-14	nt	nt
Oc1cc2c(cc1C(c1ccc(Cl)c(Cl)c1)N1CCCC1)OCO2 (stereo not given)	8	-36	-11	0	27*	19	6
COC(=O)C1=C(C)N(C)C(C)=C(C(=O)OC)C1c1ccc(C(=O)OC)cc1	-2	-12	-2	0	5	nt	nt
CCCCC(=O)NC(=S)Nc1ccc(S(=O)(=O)N2CCCC2)cc1	1	2	-4	0	72*	0	0
Oc1cccc(/C=N/N(Cc2ccccc2)c2ccccc2)c1	9	-12	-5	0	22*	13	5
Fc1ccc(CNc2nc(-c3ccccc3)nc3ccccc23)cc1	5	11	4	-1	10	nt	nt
Oc1ccccc1-c1cc(-c2cccc(F)c2)n[nH]1	5	-8	-20	0	21*	4	1
CC1S/C(=N/N=C/c2cccs2)NC1=O (stereo not given)	3	7	0	0	0	nt	nt
COc1cc(C(=O)Nc2ccc3nc(N4CCN(C)CC4)cc(C)c3c2)cc(OC)c1OC	-1	-1	7	0	-10	nt	nt
CCn1c(SCC(=O)Nc2nc3ccccc3s2)nnc1-c1ccc(OC)cc1	1	2	-2	0	20*	0	1
CCN1CCN(Cc2c(O)ccc3c(=O)c(-c4ccc(OC)c(OC)c4)c(C)oc23)CC1	-140	9	0	11	-391	nt	nt
CCOc1c2ccc(C(=O)NCCc3ccc(C)cc3)cc2nn1CC	-223	5	4	-8	i	nt	nt
COc1ccc(C2=NOC(C(=O)Nc3ccc4c(c3)OCO4)C2)cc1 (stereo not given)	4	0	-1	0	22*	3	1
